A short description of assay [1]: APR_HepG2_NuclearSize_24hr: Apredica 24-hour HepG2 Assay for Nuclear Size (AID 2282907). The following applies: high-content imaging, actives raise or lower the signal. An outline of the steps:
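HepG2 human liver cells were exposed for 24 hr to compounds at 0.39–200 uM (ten concentrations, duplicate) in 0.5% v/v DMSO. They were then formaldehyde-fixed, Triton-permeabilized and Hoechst 33342-stained, and nuclear diameter was imaged at 20x. Bidirectional fits were made against DMSO.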

Assay [2] is described as follows: APR_HepG2_CellLoss_24hr: Apredica 24-hour HepG2 Assay for Cell Loss (AID 2282908).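 For AC50: fit in both directions so a hit may be cell loss or gain.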 Particulars: high-content imaging. An outline of the steps: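 Compounds were tested at 0.39–200 uM in duplicate with 0.5% v/v DMSO final. Cells were then fixed in 3.7% formaldehyde, Hoechst 33342 nuclei were imaged at 20x by HCS, and cell number was fitted bidirectionally against DMSO.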

Assay [3] is described as follows: APR_HepG2_MicrotubuleCSK_24hr: Apredica 24-hour HepG2 Assay for Microtubule CSK Stabilty (AID 2282909). The following applies: HepG2 microtubule cytoskeleton imaging, actives raise or lower the signal. A digest of the protocol:
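HepG2 cells exposed 24 h to compounds at 0.39–200 uM (duplicate, 0.5% v/v DMSO final), then fixed, permeabilized and immunostained for alpha-tubulin with Hoechst 33342. Cytoskeleton imaged at 20x; bidirectional fit versus DMSO baseline.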

Assay [4] can be described thus: APR_HepG2_MitoticArrest_24hr: Apredica 24-hour HepG2 Assay for Mitotic Arrest (AID 2282910). The following applies: high-content imaging, actives raise or lower the signal. A digest of the protocol:
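Compounds are dosed onto HepG2 cells across ten concentrations up to 200 uM for 24 hr. Cells are then fixed in 3.7% formaldehyde, permeabilised, and labelled for phospho-histone H3 and nuclei; images are scored by cell cycle analysis and fitted bidirectionally relative to DMSO.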

The nature of assay [5]: APR_HepG2_MitoMembPot_24hr: Apredica 24-hour HepG2 Assay for Mitochondrial Membrane Potential (AID 2282911). Particulars: imaging, actives raise or lower the signal. A digest of the protocol:
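HepG2 human liver cells were exposed 24 hr to compounds at 0.39–200 uM (final DMSO 0.5% v/v) in duplicate. MitoTracker Red CMXRos (250 nM, 30 min) was loaded before formaldehyde fixation; fluorescence was imaged by ArrayScan HCS and fitted bidirectionally versus DMSO.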

Assay [6] in a line: APR_HepG2_MitoMass_24hr: Apredica 24-hour HepG2 Assay for Mitochondrial Mass (AID 2282912). Particulars: high-content imaging, actives raise or lower the signal. An outline of the steps: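 Human HepG2 liver cells were exposed for 24 hr to compounds at 0.39–200 uM (duplicates, 0.5% v/v DMSO final). They were stained live with 250 nM MitoTracker Red CMXRos for 30 min, fixed in 3.7% formaldehyde, and imaged by HCS fluorescence; signals were fitted bidirectionally against DMSO.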

Assay [7] can be described thus: APR_HepG2_CellLoss_72hr: Apredica 72-hour HepG2 Assay for Cell Loss (AID 2282915). The following applies: high-content imaging. A digest of the protocol:
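Cell number comes from Hoechst 33342-labelled nuclei, imaged at 20x after 3.7% formaldehyde fixation. Dosing was 0.39–200 uM, ten concentrations in duplicate, 0.5% DMSO final, for 72 h. Bidirectional fit relative to DMSO baseline.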

A short description of assay [8]: APR_HepG2_P-H2AX_72hr: Apredica 72-hour HepG2 Assay for H2AX Phosphorylation (AID 2282916).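 Note: phospho-histone H2A.x immunostain intensity per cell marking DNA damage.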 Particulars: imaging, actives raise or lower the signal. An outline of the steps:
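HepG2 human liver cells were exposed for 72 hr to compounds at 0.39–200 uM (10 concentrations, duplicate per plate) in 0.5% v/v DMSO. Fixed, permeabilized cells were immunolabeled for phospho-histone H2A.x with Hoechst 33342 and imaged by HCS fluorescence; bidirectional fit versus DMSO.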

A short description of assay [9]: APR_HepG2_MitoticArrest_72hr: Apredica 72-hour HepG2 Assay for Mitotic Arrest (AID 2282918). Particulars: high-content imaging, actives raise or lower the signal. A digest of the protocol: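 HepG2 cells were exposed for 72 hr to compound at 0.39–200 uM (10 concentrations, duplicate) in 0.5% v/v DMSO, fixed in 3.7% formaldehyde, immunostained for phospho-histone H3 with Hoechst 33342 and imaged by high-content fluorescence; bidirectional fits versus DMSO.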

A short description of assay [10]: APR_HepG2_p53Act_24hr: Apredica 24-hour HepG2 Assay for p53 Activation (AID 2282913).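 Note: p53 protein immunofluorescence averaged per cell in HepG2 with Hoechst nuclei.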 The following applies: high-content imaging, actives raise or lower the signal. An outline of the steps: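 HepG2 cells exposed 24 hr to compounds at 0.39–200 uM (10 concentrations, duplicate), final DMSO 0.5% v/v. After formaldehyde fixation and Triton permeabilization, p53 was immunolabeled (sheep anti-p53, Cy5 secondary) with Hoechst 33342 nuclear counterstain, then imaged by high-content fluorescence microscopy.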

Active and inactive are the calls of the source. Rule for the calls: active = hit-call score of the fitted dose curve at least 0.9, where 1 is the maximum; inactive = score below 0.9.

The values below come from PubChem BioAssay (EPA / NIEHS).

As for `CC(C)(C)c1ccccc1O`, the call in [1], in [2], in assay [3], in [4], in assay [5] and in assay [6] was inactive. Besides, the result in assay [7], in [8] and in assay [9] was inactive.
Regarding `O=C(N[C@H]1CN2CCC1CC2)c1ccc2c(c1)OCCO2`, the result in assay [1], in assay [2], in assay [3], in [4], in assay [5] and in assay [6] was inactive. The compound was classed as inactive in assay [7], in [8] and in assay [9].
As for `O=C(O)C1(c2ccc3c(c2)OC[C@H](Cc2ccc(-c4ccccc4)cc2)[C@H]3O)CCCC1`, the result in assay [1], in assay [2], in [3] and in assay [4] was inactive. Moreover, the AC50 in assay [5] is 105 µM (active); in assay [6], 112 µM (active); in [7], 86.9 µM (active); in assay [8] it was 106 µM (active); in assay [9], 105 µM (active).
Turning to `N#Cc1cccnc1`, the call in assay [1], in assay [2], in assay [3], in assay [4], in [5] and in [6] was inactive. Also, the compound was called inactive in assay [7], in assay [8] and in assay [9].
With `CC(C)O.CC(C)O.OCCN(CCO)CCO.OCCN(CCO)CCO.[Ti]`, the outcome in [1], in [2], in assay [3], in assay [4], in [5] and in assay [6] was inactive. The compound was called inactive in assay [7], in assay [8] and in [9].
For the compound `Cc1cc(C)cc(C)c1`, the result in assay [1], in assay [2], in assay [3], in [4], in assay [5] and in assay [6] was inactive. The compound was called inactive in assay [7], in assay [8] and in assay [9].
With `Oc1cc(Cl)c(Cl)cc1Cl`, the compound was called inactive in assay [1] and in [5]. Also, the AC50 is 27.7 µM (active) in [2]; 41.8 µM (active) in assay [3]; 38.6 µM (active) in assay [4]; 46.7 µM (active) in assay [6]; 44.6 µM (active) in [7]; 42.4 µM (active) in assay [8]. In addition, in [9], the AC50 is 29.5 µM (active).
As to `OCCN(CCO)CCO`, the compound was called inactive in [1], in assay [2], in [3], in assay [4], in assay [5] and in [6]. For the same compound, the outcome in assay [7], in [8] and in assay [9] was inactive.
For the compound `CCCCCCCCCCCCc1cccc(S(=O)(=O)O)c1`, the compound was classed as inactive in assay [1], in assay [2], in [3], in assay [4], in assay [5] and in assay [6]. In addition, the outcome in assay [7], in [8] and in assay [9] was inactive.
Turning to `Clc1cccc(Cl)c1`, the compound was called inactive in assay [1], in assay [2], in assay [3], in [4], in assay [5] and in assay [6]. Also, the outcome in [7], in assay [8] and in assay [9] was inactive.
As to `CN(C)C(=S)S`, the outcome in [1], in assay [3], in assay [4], in [5] and in assay [6] was inactive. Further, the concentration at half-maximal activity (AC50) in assay [2] is 0.183 µM (active); in assay [7], 0.238 µM (active); in assay [8], 0.242 µM (active); in [9], 0.125 µM (active).
For the compound `Clc1cccc(Cl)c1Cl`, the outcome in assay [1], in assay [2], in assay [3], in [4], in assay [5] and in [6] was inactive. Further, the outcome in [7], in [8] and in assay [9] was inactive.
With `Oc1c(Cl)cc(Cl)cc1Cl`, the result in assay [2], in assay [4], in assay [5], in assay [6], in assay [10] and in [7] was inactive. For the same compound, the compound was classed as inactive in assay [8]. Further, in assay [9], the AC50 was 50 µM (active).
In the case of `COc1ccccc1N`, the compound was classed as inactive in [1], in assay [2], in [3], in assay [4], in assay [6] and in assay [7]. The compound was called inactive in assay [8]. Moreover, the AC50 in assay [5] was 29.3 µM (active).
